{
  "source": "PubChem BioAssay (Tox21)",
  "note": "Results filed as inconclusive are left out. Active and inactive are the calls of the source. Calls follow the shape of the dose curve; as a rule, active = well fitted cell-killing curve with a large enough effect in the repeat runs; inconclusive = weak or mixed curves, or effect the other way; inactive = no such curve, though single readings can be large or run the other way. % is scaled to controls: 0 for no effect and ±100 for the full control effect.",
  "data": [
    {"experiment": "qHTS assay to identify small molecule antagonists of the progesterone receptor (PR) signaling pathway - cell viability counter screen (AID 1346798); also: nearly all actives have a fitted effect of over 50% in size", "conditions": "PR-UAS-bla HEK293T viability, CellTiter-Glo luminescence, 16 h; series mostly up to 92.4 µM; activity change, negative = cytotoxicity: at the top concentration", "description": "National Center for Advancing Translational Sciences [NCATS]\nNIH Chemical Genomics Center [NCGC]\nU.S. Environmental Protection Agency [EPA]\nNational Institutes of Environmental Health Sciences [NIEHS]\nNational Toxicology Program [NTP]\nU.S. Food and Drug Administration [FDA]\nProgesterone receptor (PR), a nuclear hormone receptor, plays an important role in development, metabolic homeostasis and reproduction. It is activated by the steroid hormone progesterone. Endocrine disrupting chemicals (EDCs) and their interactions with steroid hormone receptors like PR causes disruption of normal endocrine function. To identify the compounds that inhibit PR signaling, a PR-UAS-bla GripTite cell line i.e. PR-UAS-bla HEK293T (Invitrogen, Carlsbad, CA, USA) containing a beta-lactamase reporter gene under the control of an UAS response element was used to screen Tox21 10K compound library. The cytotoxicity of the Tox21 compound library against the PR-bla cell line was tested in parallel by measuring the cell viability using CellTiter-Glo assay in the same wells.\nTox21 Assay Protocol Summary:\nPR-UAS-bla HEK293T cells were dispensed at 3,000 cells/4 uL of assay medium containing 2% charcoal stripped FBS per well into black wall/clear-bottom 1536-well plates using a Multidrop Combi (ThermoFisher Scientific, Waltham, MA) dispenser. After the assay plates were incubated at a 37C and 5% CO2 for 4 hr, 23 nL of compounds dissolved in DMSO, positive controls or DMSO only was transferred to the assay plate by a Pintool station (Kalypsys, San Diego, CA), followed by addition of 1 uL of R5020 in assay medium using a Flying Reagent Dispenser (FRD, Aurora Discovery, San Diego, CA). The plates were incubated at 37C and 5% CO2 for 16 hr. Then 1 uL of LiveBLAzer B/G FRET substrate was added using a Flying Reagent Dispenser, the plates were incubated at room temperature for 2 hours, and fluorescence intensity was measured by an Envision plate reader (PerkinElmer, Shelton, CT). For cell viability readout that measures cytotoxicity, 4 uL/well of CellTiter-Glo reagent was added into the assay plates using a FRD. After 30 min incubation at room temperature, the luminescence intensity in the plates was measured using a ViewLux (PerkinElmer) plate reader.", "values": [
      {"smiles": "CCOP(=O)(OCC)OP(=O)(OCC)OCC", "activity change, negative = cytotoxicity": "0.854% (inactive)"},
      {"smiles": "Cc1cc(C)c(C(=O)P(=O)(C(=O)c2c(C)cc(C)cc2C)c2ccccc2)c(C)c1", "activity change, negative = cytotoxicity": "-3.39% (inactive)"},
      {"smiles": "CCC(Cl)[N+](=O)[O-]", "note": "(stereo not given)", "activity change, negative = cytotoxicity": "6.23% (inactive)"},
      {"smiles": "ClCC(Cl)Cl", "activity change, negative = cytotoxicity": "-9.12% (inactive)"},
      {"smiles": "O=NN1CCCCC1", "activity change, negative = cytotoxicity": "28% (inactive)"},
      {"smiles": "CC(C(=O)c1ccccc1)N(C)C", "note": "(stereo not given)", "activity change, negative = cytotoxicity": "2.99% [at 42.5 µM] (inactive)"},
      {"smiles": "CC1=NNC(=O)N(/N=C/c2cccnc2)C1", "activity change, negative = cytotoxicity": "10.5% (inactive)"},
      {"smiles": "CCC(C)n1c(=O)[nH]c(C)c(Br)c1=O", "note": "(stereo not given)", "activity change, negative = cytotoxicity": "0.593% (inactive)"},
      {"smiles": "COc1cc(OC)nc(NC(=O)NS(=O)(=O)c2ncccc2C(=O)N(C)C)n1", "activity change, negative = cytotoxicity": "-3.83% (inactive)"},
      {"smiles": "Cc1coc2c1CCC(C)C2", "note": "(stereo not given)", "activity change, negative = cytotoxicity": "-5.1% (inactive)"},
      {"smiles": "CCSC(=O)N(CC)C1CCCCC1", "activity change, negative = cytotoxicity": "9.37% (inactive)"},
      {"smiles": "Nc1cc(Cl)ccc1O", "activity change, negative = cytotoxicity": "0.688% (inactive)"},
      {"smiles": "COc1cccc(C(=O)NN(C(=O)c2cc(C)cc(C)c2)C(C)(C)C)c1C", "activity change, negative = cytotoxicity": "17.4% (inactive)"},
      {"smiles": "CCC(C)(C)c1cc(-n2nc3ccccc3n2)c(O)c(C(C)(C)CC)c1", "activity change, negative = cytotoxicity": "0.573% (inactive)"},
      {"smiles": "CCC(=O)c1ccccc1", "activity change, negative = cytotoxicity": "0.594% (inactive)"},
      {"smiles": "O=C1OC(CCN2CCCCC2)OC1(c1ccccc1)c1ccccc1", "note": "(stereo not given)", "activity change, negative = cytotoxicity": "1.12% [at 42.5 µM] (inactive)"},
      {"smiles": "CC(CCc1ccccc1)NC(C)C(O)c1ccc(O)cc1", "note": "(stereo not given)", "activity change, negative = cytotoxicity": "-25.8% [at 42.5 µM] (inactive)"},
      {"smiles": "CC(=O)CCc1ccc2c(c1)OCO2", "activity change, negative = cytotoxicity": "5.3% (inactive)"},
      {"smiles": "OC(c1ccccc1)(c1ccccc1)C1CCNCC1", "activity change, negative = cytotoxicity": "-12.1% [at 42.5 µM] (inactive)"},
      {"smiles": "CNC(=O)Oc1cccc(C(C)C)c1", "activity change, negative = cytotoxicity": "3.82% (inactive)"},
      {"smiles": "CC(C)(C)NCC(O)c1cc(Cl)c(N)c(Cl)c1", "note": "(stereo not given)", "activity change, negative = cytotoxicity": "-1.09% [at 42.5 µM] (inactive)"},
      {"smiles": "COc1ncc(F)c2nc(S(=O)(=O)Nc3c(F)cccc3F)nn12", "activity change, negative = cytotoxicity": "0.149% [at 42.5 µM] (inactive)"},
      {"smiles": "CCOP(=S)(OCC)Oc1cc(-c2ccccc2)on1", "activity change, negative = cytotoxicity": "-6.65% (inactive)"},
      {"smiles": "O=C(NCO)NCO", "activity change, negative = cytotoxicity": "-23.3% (inactive)"},
      {"smiles": "CCCCOC(=O)[C@@H](C)Oc1ccc(Oc2ccc(C#N)cc2F)cc1", "activity change, negative = cytotoxicity": "4.15% (inactive)"},
      {"smiles": "COC(=O)c1ccccc1S(=O)(=O)NC(=O)N(C)c1nc(C)nc(OC)n1", "activity change, negative = cytotoxicity": "-3.78% (inactive)"},
      {"smiles": "CCCCOP(=O)(O)OCCCC", "activity change, negative = cytotoxicity": "1.81% (inactive)"},
      {"smiles": "CCOC(=O)C(c1c(O)c2ccccc2oc1=O)c1c(O)c2ccccc2oc1=O", "activity change, negative = cytotoxicity": "4.93% [at 42.5 µM] (inactive)"},
      {"smiles": "CSc1ccc(C(=O)C(C)(C)N2CCOCC2)cc1", "activity change, negative = cytotoxicity": "15.6% (inactive)"},
      {"smiles": "C[C@]12CC[C@H]3[C@@H](CC=C4C[C@@H](O)CC[C@@]43C)[C@@H]1CC[C@@H]2O", "activity change, negative = cytotoxicity": "-2.84% [at 42.5 µM] (inactive)"},
      {"smiles": "NC1=NC(=O)C(c2ccccc2)O1", "note": "(stereo not given)", "activity change, negative = cytotoxicity": "1.33% [at 42.5 µM] (inactive)"},
      {"smiles": "COc1cccc2c1cc([N+](=O)[O-])c1c(C(=O)O)cc3c(c12)OCO3", "activity change, negative = cytotoxicity": "-17.9% (inactive)"},
      {"smiles": "O=C(O)c1cccc(Cl)c1", "activity change, negative = cytotoxicity": "6.36% (inactive)"},
      {"smiles": "COC(=O)C(c1ccccc1)C1CCCCN1", "note": "(stereo not given)", "activity change, negative = cytotoxicity": "16.2% (inactive)"},
      {"smiles": "CCN(CC)CCOC(=O)C(C)(c1ccccc1)c1ccccc1", "activity change, negative = cytotoxicity": "-3.17% [at 42.5 µM] (inactive)"},
      {"smiles": "CC(C)CC#N", "activity change, negative = cytotoxicity": "0.364% (inactive)"},
      {"smiles": "N#CCCC#N", "activity change, negative = cytotoxicity": "-0.245% (inactive)"},
      {"smiles": "ClCCCN1CCN(c2cccc(Cl)c2)CC1", "activity change, negative = cytotoxicity": "-9.61% [at 42.5 µM] (inactive)"},
      {"smiles": "COP(=S)(OC)Oc1ccc(S(N)(=O)=O)cc1", "activity change, negative = cytotoxicity": "13.1% [at 42.5 µM] (inactive)"},
      {"smiles": "C[C@]1(O)CC[C@H]2[C@@H]3CCC4=CC(=O)CC[C@]4(C)[C@@]3(F)[C@@H](O)C[C@@]21C", "activity change, negative = cytotoxicity": "7.19% (inactive)"}
    ]}
  ]
}
